Inconclusive results are not listed. Where a call stands in place of a potency, no number is given. The source made the active and inactive calls. Calls come from the whole dose curve; as a rule, active = well fitted inhibition curve with a large enough effect in the repeat runs; inconclusive = weak or mixed curves; inactive = flat fitted curve, though single readings scatter.
Target: Cytochrome P450 2D6 (Homo sapiens) (UniProt P10635)
Experiment: Cytochrome P450 family 2 subfamily D member 6 (CYP2D6) small molecule antagonists: luciferase biochemical (cell-free) qHTS assay (AID 1645840); note: nearly all actives have a fitted effect of over 55% in size
Details: P450-Glo CYP2D6 enzyme, luciferin luminescence, 1 h; series mostly up to 57.4 µM
Protocol: National Center for Advancing Translational Sciences [NCATS] Assay Overview: Cytochrome P450 (CYP) enzymes are membrane-bound hemeproteins that play a key role in metabolism of drugs and xenobiotics. Assaying the effect of chemicals on CYP isozymes is useful to minimize the adverse drug reactions and toxicities in drug development process. Chemical compounds were tested for their effect on CYP enzyme activities by using P450-Glo (TM) screening systems (Promega Corporation, Madison, WI). These systems provide a luminescent method containing proluciferin substrates and are converted to luciferin products by CYP isozymes. The luciferin products formed are detected with a luciferin detection reagent, and the amount of light produced is proportional to CYP activity. P450-Glo (TM) CYP2D6 screening system (Catalog. No. V9890) was used to detect the compounds that interfere in CYP2D6 activity.
Assay Protocol Summary: Two ul of enzyme-substrate mix was dispensed into medium binding white/solid 1536-well plates (Greiner Bio-One North America Inc., Monroe, NC) using a Flying Reagent Dispenser (FRD, Aurora Discovery, San Diego, CA). […] The assay plates were incubated at room temperature for 10 min. Then 2 ul of NADPH regeneration solution was added to each well of the assay plates using an FRD and incubated at room temperature for 1 h. The reaction was stopped by adding 4 ul of detection reagent using an FRD and after 20 min incubation at room temperature, the luminescence signal was measured using a ViewLux plate reader (Perkin Elmer, Shelton, CT). Data were expressed as relative luminescence units.
Potency is the fitted concentration of half-maximal effect.

Cytochrome P450 2D6 (Homo sapiens), sequence (P10635 whole entry, looked up): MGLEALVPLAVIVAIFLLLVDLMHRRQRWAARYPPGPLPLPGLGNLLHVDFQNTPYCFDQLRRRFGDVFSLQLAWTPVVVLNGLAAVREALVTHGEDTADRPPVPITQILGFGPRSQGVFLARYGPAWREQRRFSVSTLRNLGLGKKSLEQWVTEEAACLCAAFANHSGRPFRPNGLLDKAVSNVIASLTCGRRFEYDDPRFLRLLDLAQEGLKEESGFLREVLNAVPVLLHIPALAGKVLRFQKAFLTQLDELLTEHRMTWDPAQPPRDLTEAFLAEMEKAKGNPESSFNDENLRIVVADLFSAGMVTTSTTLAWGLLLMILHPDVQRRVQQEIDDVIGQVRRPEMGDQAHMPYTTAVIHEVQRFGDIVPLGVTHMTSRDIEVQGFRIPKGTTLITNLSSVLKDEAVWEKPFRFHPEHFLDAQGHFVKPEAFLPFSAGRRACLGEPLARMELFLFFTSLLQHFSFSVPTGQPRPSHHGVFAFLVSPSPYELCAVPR

| SMILES | Potency |
| --- | --- |
| O=S1(=O)c2cccc3cccc(c23)N1CCCN1CCN(c2ccc(F)cc2)CC1 | 3.47 µM (active) |
| CC(=O)OCC(=O)[C@@]1(OC(C)=O)[C@@H](C)C[C@H]2[C@@H]3C[C@H](F)C4=CC(=O)C=C[C@]4(C)[C@@]3(F)[C@@H](O)C[C@@]21C | inactive |
| NC(=O)C(=O)N/N=C/c1ccc([N+](=O)[O-])o1 | 6.17 µM (active) |
| COc1ccc(CN2CCN(C(c3ccc(F)cc3)c3ccc(F)cc3)CC2)c(OC)c1OC | 2.19 µM (active) |
| CCN(CC)CCNC(=O)COc1ccc(Cl)cc1 | 13.8 µM (active) |
| CC(=O)Nc1c(I)cc(I)c(C(=O)O)c1I | 19.5 µM (active) |
| CCCCC1=NC2(CCCC2)C(=O)N1Cc1ccc(-c2ccccc2-c2nn[nH]n2)cc1 | inactive |
| CCN1CCCC1=O | inactive |
| C#C[C@]1(O)CC[C@H]2[C@@H]3CCc4cc(OC5CCCC5)ccc4[C@H]3CC[C@@]21C | inactive |
| CC1(C)O[C@@H]2[C@@H](CO[C@@]3(COS(N)(=O)=O)OC(C)(C)O[C@@H]23)O1 | inactive |
| Oc1ccc(Cl)cc1Sc1cc(Cl)ccc1O | 12.3 µM (active) |
| NC(=O)CC[C@@H]1NC(=O)[C@H](Cc2ccccc2)NC(=O)[C@H](Cc2ccc(O)cc2)NC(=O)CCSSC[C@@H](C(=O)N2CCC[C@H]2C(=O)N[C@@H](CCCN=C(N)N)C(=O)NCC(N)=O)NC(=O)[C@H](CC(N)=O)NC1=O | inactive |
| CCCSS/C(CCO)=C(\C)N(C=O)Cc1cnc(C)nc1N | inactive |
| CCC(C(=O)OCCN(CC)CC)c1ccccc1 (stereo not given) | 3.09 µM (active) |
| C=C1C(=C/C=C2\CCC[C@]3(C)[C@@H]([C@H](C)/C=C/[C@@H](O)C4CC4)CC[C@@H]23)C[C@@H](O)C[C@@H]1O | 24.5 µM (active) |
| C[C@H]1[C@H](NC(=O)/C(=N/OC(C)(C)C(=O)O)c2csc(N)n2)C(=O)N1S(=O)(=O)O (stereo in doubt) | inactive |
| CNCCC=C1c2ccccc2CCc2ccccc21 | 4.77 µM (active) |
| CC(C)(C(=O)c1cccnc1)c1cccnc1 | inactive |
| CC1(C)O[C@@H]2C[C@H]3[C@@H]4CCC5=CC(=O)CC[C@]5(C)[C@@]4(F)[C@@H](O)C[C@]3(C)[C@]2(C(=O)CCl)O1 | inactive |
| CCCCCCc1ccc(O)cc1O | 4.9 µM (active) |

| SMILES | Potency |
| --- | --- |
| Cc1c(N(C)CS(=O)(=O)O)c(=O)n(-c2ccccc2)n1C | inactive |
| COCc1c(C(C)C)nc(C(C)C)c(/C=C/[C@@H](O)C[C@@H](O)CC(=O)O)c1-c1ccc(F)cc1 | inactive |
| C[C@]12C=CC(=O)C=C1[C@@H](F)C[C@@H]1[C@@H]2[C@@H](O)C[C@@]2(C)[C@H]1CC[C@]2(O)C(=O)CO | inactive |
| CC(C)=CCC1C(=O)N(c2ccccc2)N(c2ccccc2)C1=O | inactive |
| NC(=O)c1cc[n+](CC2=C(C(=O)[O-])N3C(=O)[C@@H](NC(=O)Cc4cccs4)[C@H]3SC2)cc1 | inactive |
| CN=C(NC#N)Nc1ccc(C2=NNC(=O)CC2C)cc1 (stereo not given) | inactive |
| C[C@H](O)C(=O)Nc1c(I)c(C(=O)NC(CO)CO)c(I)c(C(=O)NC(CO)CO)c1I | inactive |
| NCCC(O)(P(=O)(O)O)P(=O)(O)O | inactive |
| Cc1c(C(N)=O)cc([N+](=O)[O-])cc1[N+](=O)[O-] | inactive |
| COc1ccc(C2C(=O)c3ccccc3C2=O)cc1 | inactive |
| CN(C)CCOc1ccccc1Cc1ccccc1 | 1.95 µM (active) |
| NC(=NCCCCCCN=C(N)/N=C(\N)Nc1ccc(Cl)cc1)/N=C(\N)Nc1ccc(Cl)cc1 | 2.45 µM (active) |
| CC(=O)O[C@]1(C(C)=O)CC[C@H]2[C@@H]3C[C@H](C)C4=CC(=O)CC[C@]4(C)[C@H]3CC[C@@]21C | inactive |
| COc1ccc(CCN2CCC(Nc3nc4ccccc4n3Cc3ccc(F)cc3)CC2)cc1 | 6.17 µM (active) |
| COc1cc(OC)cc(OC)c1 | inactive |
| COc1cccc(CCc2ccccc2OCC(CN(C)C)OC(=O)CCC(=O)O)c1 (stereo not given) | 0.195 µM (active) |
| CCCCC(=O)O[C@]1(C(=O)CO)CC[C@H]2[C@@H]3CCC4=CC(=O)CC[C@]4(C)[C@H]3[C@@H](O)C[C@@]21C | inactive |
| CN(C/C=C/c1ccccc1)Cc1cccc2ccccc12 | 0.347 µM (active) |
| CO/N=C1\CN(c2nc3c(cc2F)c(=O)c(C(=O)O)cn3C2CC2)CC1CN (stereo not given) | inactive |
| CC1=C(C(=O)OC(C)C)C(c2cccc([N+](=O)[O-])c2)C(C(=O)OC2CN(C(c3ccccc3)c3ccccc3)C2)=C(N)N1 (stereo not given) | 9.77 µM (active) |
